According to PubChem BioAssay AID623955 (NMMLSC, 2012):
Potency and affinity values are given separately. Active and inactive are the calls of the source.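 How the source made its calls: active means fitted EC50, the concentration giving half the signal drop, under 100 µM; inactive means the rest.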

target: ATP-binding cassette sub-family B member 6 (Homo sapiens) (UniProt Q9NP58); assay: concentration-dependent ABCB6 porphyrin transport blockade – K562-ABCB6 cells, flow cytometry, cherry pick 1, dose response (AID 623955); settings: K562-ABCB6 porphyrin fluorescence, 1 h; series mostly up to 100 µM
Sequence (Q9NP58 whole entry, looked up): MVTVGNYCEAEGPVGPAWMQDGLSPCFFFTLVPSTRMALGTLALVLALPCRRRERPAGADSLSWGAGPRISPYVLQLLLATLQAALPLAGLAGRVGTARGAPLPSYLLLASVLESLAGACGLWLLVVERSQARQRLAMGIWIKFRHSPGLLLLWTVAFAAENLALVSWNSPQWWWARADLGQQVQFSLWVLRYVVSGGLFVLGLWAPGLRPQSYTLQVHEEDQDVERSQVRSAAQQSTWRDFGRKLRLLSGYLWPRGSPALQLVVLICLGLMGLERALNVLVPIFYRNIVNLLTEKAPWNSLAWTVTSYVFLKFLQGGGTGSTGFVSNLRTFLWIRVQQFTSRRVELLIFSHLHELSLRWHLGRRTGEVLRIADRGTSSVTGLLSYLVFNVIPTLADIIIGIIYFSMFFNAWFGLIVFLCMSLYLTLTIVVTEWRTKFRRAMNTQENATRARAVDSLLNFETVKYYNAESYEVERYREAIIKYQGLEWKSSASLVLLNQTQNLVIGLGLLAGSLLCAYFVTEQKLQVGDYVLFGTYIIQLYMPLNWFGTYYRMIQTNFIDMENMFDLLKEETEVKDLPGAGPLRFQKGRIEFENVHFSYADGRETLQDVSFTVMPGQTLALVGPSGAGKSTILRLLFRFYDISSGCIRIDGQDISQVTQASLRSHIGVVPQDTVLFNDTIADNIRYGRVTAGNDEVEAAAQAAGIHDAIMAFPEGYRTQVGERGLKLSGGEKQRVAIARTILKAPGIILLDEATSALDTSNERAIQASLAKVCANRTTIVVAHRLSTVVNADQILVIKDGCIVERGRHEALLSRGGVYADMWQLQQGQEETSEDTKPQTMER

outcome, inactive:
CCOC(=O)C(C)NC(=O)CCc1nnc2ccc(N3CCC(C)CC3)nn12 (centres undefined)
COCCNC(=O)CCc1nnc2ccc(N3CCC(C)CC3)nn12
CC1CCN(c2ccc3nnc(CCC(=O)NCCCOC(C)C)n3n2)CC1
CC(C)CCNC(=O)CCc1nnc2ccc(N3CCC(C)CC3)nn12
CCc1ccc(CNC(=O)C2Cc3cc(S(=O)(=O)N4CCCC4)ccc3N2C(C)=O)cc1 (centres undefined)
CCN1CCN(C(=O)CCc2nnc3ccc(N4CCC5(CC4)OCCO5)nn23)CC1
CN1CCN(C(=O)CCc2nnc3ccc(N4CCC5(CC4)OCCO5)nn23)CC1
CC1CC(C)CN(C(=O)CCc2nnc3ccc(N4CCCCC4)nn23)C1 (centres undefined)
CCOCCCNC(=O)CCc1nnc2ccc(N3CCCCC3)nn12
O=C(CN1CCCCC1)Nc1cccc(Br)c1
COCCCNC(=O)CCc1nnc2ccc(N3CCC(C)CC3)nn12
CCCNC(=O)CCc1nnc2ccc(N3CCC(C)CC3)nn12
CC1CCN(C(=O)CCc2nnc3ccc(N4CCC5(CC4)OCCO5)nn23)CC1
CCN(CC)CCNC(=O)CCc1nnc2ccc(N3CCC(C)CC3)nn12
CCOC(=O)CNC(=O)CCc1nnc2ccc(N3CCC(C)CC3)nn12
CCC(C)NC(=O)CCc1nnc2ccc(N3CCC(C)CC3)nn12 (centres undefined)
COC(=O)C(NC(=O)CCc1nnc2ccc(N3CCC(C)CC3)nn12)C(C)C (centres undefined)
O=C(CCc1nnc2ccc(N3CCC4(CC3)OCCO4)nn12)N1CCCCC1
CCOC(=O)C1CCN(C(=O)CCc2nnc3ccc(N4CCN(C)CC4)nn23)CC1
CC1CCN(c2ccc3nnc(CCC(=O)NC(C)C)n3n2)CC1
CCOC(=O)N1CCN(CC(=O)Nc2ccc(C)cc2)CC1
CCOC(=O)C(C)NC(=O)CCc1nnc2ccc(N3CCCCC3)nn12 (centres undefined)
COC(=O)C(NC(=O)CCc1nnc2ccc(N3CCCCC3)nn12)C(C)C (centres undefined)
CC1CCN(c2ccc3nnc(CCC(=O)N4CCCCC4)n3n2)CC1
